Values joined by “and” are separate entries in the source; they are usually repeats but may differ in a detail not shown here. Equal values may be shown once. Inconclusive results are not listed. Active and inactive are the calls of the source. How the source made its calls: active means hit-call score of the fitted dose curve at least 0.9, where 1 is the maximum; inconclusive means response in the unintended direction; inactive means score below 0.9.
Experiments:
[1] = target: Cellular tumor antigen p53 (Homo sapiens) (UniProt P04637); experiment: TOX21_p53_BLA_p3_ratio: Tox21 HCT-116 p53 Agonism Beta-lactamase Assay, Ratio, Phase 3 (AID 2283596)
Chain of Cellular tumor antigen p53 (Homo sapiens) (P04637 whole entry, looked up): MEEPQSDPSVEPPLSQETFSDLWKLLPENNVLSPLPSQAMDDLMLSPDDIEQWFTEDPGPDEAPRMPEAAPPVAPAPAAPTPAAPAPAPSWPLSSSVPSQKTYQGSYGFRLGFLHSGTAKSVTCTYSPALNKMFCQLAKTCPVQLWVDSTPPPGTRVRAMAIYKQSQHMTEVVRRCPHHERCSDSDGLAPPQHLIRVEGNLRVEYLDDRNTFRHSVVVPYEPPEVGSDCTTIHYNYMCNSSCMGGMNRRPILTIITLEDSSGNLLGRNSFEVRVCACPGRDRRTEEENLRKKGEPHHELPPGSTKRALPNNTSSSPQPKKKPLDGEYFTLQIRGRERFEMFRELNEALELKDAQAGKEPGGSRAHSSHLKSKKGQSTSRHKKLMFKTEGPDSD
In short: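 Cells were seeded at 4000/well, rested 5 h at 37C, then dosed with DMSO compound solutions (217-fold dilution) for 16 h. CCF4-AM substrate was loaded for 2 h at room temperature, and the 460/530 nm emission ratio was fitted for gain of signal versus DMSO.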

[2] = TOX21_p53_BLA_p4_viability: Viability Assessment in the Tox21 HCT-116 p53 Agonism Beta-lactamase Assay, Phase 4 (AID 2283597);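 further: hits lower the luminescence signal meaning cytotoxicity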
In short: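 ATP content by CellTiter-Glo luminescence, 30 min RT, read after the beta-lactamase ratio step. Cells: HCT116, 4000/well, compound added after 5 h, exposure 16 h at 37C. Signal loss = reduced viability.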

[3] = target: Cellular tumor antigen p53 (Homo sapiens) (UniProt P04637); experiment: TOX21_p53_BLA_p4_ratio: Tox21 HCT-116 p53 Agonism Beta-lactamase Assay, Ratio, Phase 4 (AID 2283601)
In short: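 Signal is the blue/green (460nm/530nm) ratio of cleaved versus uncleaved CCF4-AM substrate, read after 2 h substrate loading. Cells were HCT116 carrying the p53-responsive beta-lactamase reporter, dosed 16 h at 37C, 5% CO2; CellTiter-Glo measured in parallel.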

[4] = Tanguay_ZF_120hpf_YSE_legacy: (Legacy) Oregon State University Tanguay Lab 120 Hour Post-fertilization zebrafish Assay for Yolk Sac Edema (AID 2283634);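 on AC50: actives raise the incidence of yolk sac edema above the DMSO baseline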
In short: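 Binary brightfield scoring of yolk sac edema at 120 hpf; DMSO baseline, gain-of-signal fitting. Dechorionated 5D larvae, one per well, static exposure 6–120 hpf, 28C, 0.64% DMSO. Dead embryos not scored.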

[5] = Tanguay_ZF_120hpf_AXIS_legacy: (Legacy) Oregon State University Tanguay Lab 120 Hour Post-fertilization zebrafish Assay for Body Axis Malformation (AID 2283635)
In short: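 Embryos: 5D wild-type, pronase-dechorionated 4 hpf; static exposure 6–120 hpf, 28C, sealed, dark, 1 embryo/well, 0.64% DMSO. 120 hpf axis malformation scored present/absent; dead embryos excluded. Analysed as gain of signal vs DMSO.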

[6] = Tanguay_ZF_120hpf_EYE_legacy: (Legacy) Oregon State University Tanguay Lab 120 Hour Post-fertilization zebrafish Assay for Eye Malformation (AID 2283636);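 further: binary presence or absence of eye malformation scored by brightfield in 120 hpf larvae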
In short: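 Binary brightfield scoring of eye defects at 120 hpf after static exposure from 6 hpf of single pronase-dechorionated wild-type embryos (28C, 0.64% DMSO). Non-mortality endpoints omitted where embryos died; fit vs DMSO.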

[7] = Tanguay_ZF_120hpf_JAW_legacy: (Legacy) Oregon State University Tanguay Lab 120 Hour Post-fertilization zebrafish Assay for Jaw Malformation (AID 2283638);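 on AC50: active means more embryos with jaw malformation than DMSO controls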
In short: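 Binary jaw-malformation calls at 120 hpf by brightfield imaging; DMSO (0.64% v/v) = baseline. Embryos: 5D wild-type, pronase-dechorionated, one per well from 6 hpf, static exposure, 28C, sealed, dark.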

[8] = Tanguay_ZF_120hpf_OTIC_legacy: (Legacy) Oregon State University Tanguay Lab 120 Hour Post-fertilization zebrafish Assay for Otic Vesicle Malformation (AID 2283639)
In short: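 Binary scoring of otic vesicle defects at 120 hpf in zebrafish (Tropical 5D) held under static exposure at 28C, sealed and shaded, with final DMSO 0.64%. Embryos dying by 24 or 120 hpf excluded; fitted positively against DMSO.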

[9] = Tanguay_ZF_120hpf_PE_legacy: (Legacy) Oregon State University Tanguay Lab 120 Hour Post-fertilization zebrafish Assay for Pericardial Edema (AID 2283640);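 on AC50: potency for increased incidence of pericardial edema versus DMSO baseline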
In short: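 Static waterborne exposure, 5D wild-type embryos, 28C, to 120 hpf; final DMSO 0.64% (vol/vol). Binary PE call at 120 hpf by brightfield; fitted upward vs DMSO baseline. 5uM trimethyltin chloride as positive control.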

[10] = Tanguay_ZF_120hpf_BRAI_legacy: (Legacy) Oregon State University Tanguay Lab 120 Hour Post-fertilization zebrafish Assay for Brain Malformation (AID 2283641)
In short: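 Read-out: binary brain morphology call at 120 hpf (brightfield), fitted in gain-of-signal direction vs DMSO. Wild-type Tropical 5D embryos, static exposure, 28C, 0.64% DMSO final; 5uM trimethyltin chloride as positive control.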

[11] = Tanguay_ZF_120hpf_SOMI_legacy: (Legacy) Oregon State University Tanguay Lab 120 Hour Post-fertilization zebrafish Assay for Somite Malformation (AID 2283647)
In short: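 Binary brightfield scoring of somite defects at 120 hpf in 5D wild-type larvae; one dechorionated embryo per well, static exposure from 6 hpf, 28C, sealed and dark. Final DMSO 0.64%; trimethyltin chloride 5uM positive control.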

[12] = Tanguay_ZF_120hpf_PFIN_legacy: (Legacy) Oregon State University Tanguay Lab 120 Hour Post-fertilization zebrafish Assay for Pectoral Fin Malformation (AID 2283648);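 further: each larva judged yes or no for fin defect by brightfield with dead larvae skipped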
In short: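 Pectoral fin malformation was recorded as a binary endpoint at 120 hpf in wild-type Tropical 5D larvae, which had been dechorionated and exposed statically from 6 hpf at 28C in 0.64% DMSO. Dead embryos were excluded.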

[13] = Tanguay_ZF_120hpf_CFIN_legacy: (Legacy) Oregon State University Tanguay Lab 120 Hour Post-fertilization zebrafish Assay for Caudal Fin Malformation (AID 2283649)
In short: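 Dechorionated 5D wild-type zebrafish, static exposure 6–120 hpf, 28C, sealed and dark, 0.64% v/v DMSO final. Binary fin-malformation call at 120 hpf, brightfield; gain of signal vs DMSO baseline.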

[14] = Tanguay_ZF_120hpf_PIG_legacy: (Legacy) Oregon State University Tanguay Lab 120 Hour Post-fertilization zebrafish Assay for Pigmentation Malformation (AID 2283650)
In short: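 Pigment malformation recorded as a binary call at 120 hpf in zebrafish (Tropical 5D) exposed singly from 6 hpf after pronase dechorionation. Static, sealed, 28C exposure, 0.64% DMSO; mortality excludes scoring; positive-direction fit against DMSO.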

[15] = Tanguay_ZF_120hpf_CIRC_legacy: (Legacy) Oregon State University Tanguay Lab 120 Hour Post-fertilization zebrafish Assay for Circulatory Malformation (AID 2283651)
In short: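 Binary circulatory malformation call at 120 hpf by brightfield imaging of zebrafish larvae; chorion removed at 4 hpf, static exposure from 6 hpf in sealed dark plates at 28C, final DMSO 0.64%; non-mortality endpoints skipped if embryo died.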

[16] = TOX21_p53_BLA_p5_viability: Viability Assessment in the Tox21 HCT-116 p53 Agonism Beta-lactamase Assay, Phase 5 (AID 2283600)
In short: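 ATP luminescence (CellTiter-Glo, 30 min, RT) served as the viability read-out, with loss of signal indicating cytotoxicity. Compounds in DMSO were pinned at a 217-fold dilution onto 4000 cells/well and incubated 16 h, 37C.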

[17] = Tanguay_ZF_120hpf_MORT_legacy: (Legacy) Oregon State University Tanguay Lab 120 Hour Post-fertilization zebrafish Assay for Mortality (AID 2283633);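 on AC50: fitted as increase in binary mortality versus DMSO negative control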
In short: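 Brightfield scoring of embryo death (binary) at 24 and 120 hpf; static exposure 6–120 hpf, 28C, sealed and foil-covered. Pronase-dechorionated 5D wild-type larvae, single embryo per well. DMSO 0.64% v/v; trimethyltin chloride 5uM positive control.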

[18] = Tanguay_ZF_120hpf_SNOU_legacy: (Legacy) Oregon State University Tanguay Lab 120 Hour Post-fertilization zebrafish Assay for Snout Malformation (AID 2283637)
In short: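 Binary snout-malformation call at 120 hpf in wild-type 5D embryos, chorion removed by pronase, under static exposure from 6 hpf at 28C (0.64% DMSO). Embryos dying by 24 or 120 hpf excluded.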

[19] = target: Cellular tumor antigen p53 (Homo sapiens) (UniProt P04637); experiment: TOX21_p53_BLA_p5_ratio: Tox21 HCT-116 p53 Agonism Beta-lactamase Assay, Ratio, Phase 5 (AID 2283599)
In short: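 Beta-lactamase reporter ratio (blue 460 nm over green 530 nm, 405 nm excitation) after 2 h CCF4-AM loading, in HCT-116 cells exposed 16 h at 37 C to compounds pinned at 217-fold dilution. Increases relative to DMSO baseline scored.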

Measured: AC50

N#Cc1cc(Br)c(O)c(Br)c1
active: [1] 57.5 µM and 55.7 µM | [3] 57.9 µM and 74.3 µM
not listed: [16] | [17] | [18] | [19]
inactive: all other assays above

CC(C)(C)c1ccc(CSc2cnn(C(C)(C)C)c(=O)c2Cl)cc1
active: [17] 25.1 µM
not listed: [2] | [5] | [11] | [12] | [14] | [19]
inactive: all other assays above

CCOC(=O)C(Cl)Cc1cc(-n2nc(C)n(C(F)F)c2=O)c(F)cc1Cl (configuration not stated)
active: [4] 1.27 µM | [6] 1.7 µM | [18] 4.26 µM | [7] 5.22 µM | [8] 1.82 µM | [9] 2.58 µM | [10] 2.91 µM | [11] 2.22 µM | [13] 5.09 µM | [14] 1.88 µM
inactive: [2] | [16] | [3] | [17] | [15]

CCNc1nc(Cl)nc(NC(C)C)n1
not listed: [1] | [2] | [5] | [12] | [16] | [18] | [19]
inactive: all other assays above

CC1COC(Cn2cncn2)(c2ccc(Oc3ccc(Cl)cc3)cc2Cl)O1 (configuration not stated)
inactive: [16] | [17] | [18] | [8] | [9] | [11] | [15]
active: [1] 46.1 µM | [2] 71.1 µM | [3] 90.3 µM | [4] 8.51 µM | [7] 26.6 µM

COC(=O)C=C(C)OP(=O)(OC)OC
not listed: [1] | [2] | [8] | [12] | [19]
inactive: all other assays above

Cc1c(F)c(F)c(COC(=O)C2C(/C=C(\Cl)C(F)(F)F)C2(C)C)c(F)c1F (configuration not stated)
inactive: [1] | [2] | [16] | [17] | [11] | [13] | [15]
active: [4] 1.79 µM | [6] 3.05 µM | [7] 2.75 µM | [8] 3.67 µM | [9] 5.03 µM | [10] 2.6 µM | [14] 3.42 µM

O=C(O)c1nc(Cl)ccc1Cl
not listed: [3] | [5] | [12] | [18] | [19]
inactive: all other assays above

COc1ccc(C(c2ccc(OC)cc2)C(Cl)(Cl)Cl)cc1
not listed: [5] | [8] | [12] | [14] | [18] | [19]
inactive: all other assays above

C=CCC1=C(C)[C@@H](OC(=O)[C@@H]2[C@@H](C=C(C)C)C2(C)C)CC1=O
not listed: [5] | [7] | [8] | [12] | [18] | [19]
inactive: all other assays above

CCCCNC(=O)n1c(NC(=O)OC)nc2ccccc21
inactive: [2] | [17] | [8] | [9] | [11] | [13] | [15]
active: [1] 15.9 µM and 15.4 µM | [3] 11.9 µM and 9.73 µM | [4] 52.3 µM | [6] 72.8 µM | [7] 59.2 µM | [14] 27.9 µM

N#CC(CCc1ccc(Cl)cc1)(Cn1cncn1)c1ccccc1 (configuration not stated)
active: [2] 39.1 µM | [3] 71.5 µM
not listed: [5] | [6] | [12] | [19]
inactive: all other assays above

COc1nc(NC(C)C)nc(NC(C)C)n1
not listed: [2] | [5] | [12] | [16] | [18]
inactive: all other assays above

— PubChem BioAssay (EPA / NIEHS)
